Source: PubChem BioAssay
The sample as a whole holds a higher share of hits than the screen did.
NOMO-1 viab – STK33 inhibitor candidate reducing NOMO-1 cell viability. NOMO-1 AML viability, CellTiter-Glo luminescence, 72 h. inhibition, % (concentration not given with the values). 37,000 compounds, 7.5% hits; in the data active = inhibition above about 80%
YB-1 expr inh – YB-1 expression inhibition | U2OS, qRT-PCR YB-1 vs CDIP delta delta Cp, 16 h; stronger effect = higher value; zero = DMSO, each unit about twofold | delta delta Cp (YB-1 minus CDIP) (concentration not given with the values) | 30,000 compounds, 0.37% hits | AID 434959;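 active = delta delta Cp rounded down to an integer at or above 3, about 3 SD of DMSO wells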;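 note: higher means less YB-1 transcript or more CDIP transcript relative to DMSO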
U2OS ROS induce – inducers of reactive oxygen species in cancer cells | U2OS ROS induction, H2DCF-DA fluorescence | ROS induction (% of piperlongumine), % at 10 µM | 46,000 compounds, 2% hits | AID 624156; in the data active = ROS induction above about 79%, passing the limit was not always enough
PD-1 reverse act – reversal of PD-1 mediated T-cell inhibition; primary human CD4 T cells, PD-L1 beads, CellTiter-Glo 96 h; AID 2316; activation, % (test concentration not listed); 29,000 tested, under 10 active; call rule not given here
MITF inhib – inhibitors of MITF | TRPM1 promoter luciferase, luminescence, 24 h | inhibition, % (concentration not given with the values) | 37,000 compounds, 0.28% hits; in the data active = inhibition above about 85%;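 note: human melanocyte line stably carrying TRPM1 promoter luciferase reporter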
Large screens that a line does not name were inactive.

COc1cccc(-c2ncc(-c3ccccc3)o2)c1	U2OS ROS induce 84.7
O=C(COC(=O)c1ccc(Br)cc1)c1ccc(Br)cc1	none
C[C@H](CO)N1C[C@H](C)[C@H](CN(C)CC2CC2)OCc2cnnn2CCCC1=O	U2OS ROS induce 137.0 (no result: NOMO-1 viab, PD-1 reverse act, MITF inhib)
COc1ccc(NC(=O)Cc2nc(-c3ccc(OC)cc3)cs2)cc1	none (no result: YB-1 expr inh, U2OS ROS induce, PD-1 reverse act)
C[C@@H]1CN([C@H](C)CO)C(=O)Cc2cc(NC(=O)CCCCCC(=O)Nc3ccccc3N)ccc2O[C@H]1CN(C)CC1CCCCC1	NOMO-1 viab 120
NC(=O)CN1CCCCCC1=O	none (no result: NOMO-1 viab, YB-1 expr inh, PD-1 reverse act, MITF inhib)
C[C@H]1CN([C@@H](C)CO)C(=O)c2cccc(NC(=O)c3ccc(-c4nccs4)cc3)c2O[C@@H]1CN(C)Cc1ccc(C(=O)Nc2ccccc2N)cc1	NOMO-1 viab 124, U2OS ROS induce 159
N#C/C(=C/c1ccc(O)c(O)c1)C(=O)OC/C=C/c1ccccc1	NOMO-1 viab 99.2 (no result: PD-1 reverse act)
C[C@@H]1CN([C@H](C)CO)C(=O)Cc2cc(NC(=O)Nc3ccc4c(c3)OCO4)ccc2O[C@H]1CN(C)Cc1ccc(Oc2ccccc2)cc1	NOMO-1 viab 116.7 (no result: PD-1 reverse act)
C[C@H]1CN([C@@H](C)CO)C(=O)Cc2cc(NS(=O)(=O)c3ccc(F)cc3)ccc2O[C@H]1CN(C)CC1CCCCC1	NOMO-1 viab 115
CC1CCCCC1NC(=O)C1CCN(Cc2cnn(-c3ccccc3)c2-n2cccc2)CC1 (configuration not stated)	none (no result: NOMO-1 viab, YB-1 expr inh, PD-1 reverse act, MITF inhib)
COC(=O)c1cccc(NC(=O)CN(c2ccc(F)cc2)S(C)(=O)=O)c1C	NOMO-1 viab 109 (no result: YB-1 expr inh, U2OS ROS induce, PD-1 reverse act)
COC(=O)C(CC#Cc1ccc2c(c1)[C@]1(C(=O)N2)[C@H](c2ccc(O)cc2)N2[C@H](c3ccccc3)[C@H](c3ccccc3)OC(=O)[C@H]2[C@@H]1C(N)=O)C(=O)OC	none (no result: NOMO-1 viab, PD-1 reverse act, MITF inhib)
C[C@H]1CN([C@@H](C)CO)C(=O)c2cc(NC(=O)CCCCCC(=O)Nc3ccccc3N)ccc2O[C@@H]1CN(C)C(=O)Nc1ccc(F)cc1	U2OS ROS induce 107.7
CC(=O)c1c(C)oc2ccc(N(C(=O)c3ccncc3)S(=O)(=O)c3ccc(F)cc3)cc12	none (no result: YB-1 expr inh, U2OS ROS induce)
C[C@H]1CN([C@@H](C)CO)C(=O)Cc2cc(NS(=O)(=O)c3ccccc3)ccc2O[C@@H]1CN(C)Cc1ccc(-c2ccccc2)cc1	NOMO-1 viab 113
O=C(CCc1nnc2n(Cc3ccc(F)cc3)c(=O)c3ccccc3n12)NC1CCCCCC1	none (no result: NOMO-1 viab, YB-1 expr inh, PD-1 reverse act, MITF inhib)
C[C@@H]1CN([C@H](C)CO)C(=O)Cc2cc(NC(=O)Nc3ccc(F)cc3)ccc2O[C@@H]1CN(C)Cc1ccc(-c2ccccc2)cc1	none
C[C@H]1CN([C@@H](C)CO)C(=O)c2cccc(NC(=O)Nc3ccc4c(c3)OCO4)c2O[C@@H]1CN(C)Cc1ccc(Cl)c(Cl)c1	NOMO-1 viab 91 (no result: PD-1 reverse act)
COc1cc(O)c(C(=O)CCc2ccc(OC)c(OC)c2)c(OC)c1	YB-1 expr inh 4.91
COc1ccc(NC(=O)CSc2nnc(-c3ccccc3)c(-c3ccccc3)n2)cc1	none (no result: YB-1 expr inh)
C[C@@H]1O[C@@H](OC[C@H]2O[C@@H](Oc3ccc(O)cc3)[C@H](O)[C@@H](OC(=O)c3ccc(O)cc3)[C@@H]2O)[C@H](O)[C@H](O)[C@H]1O	none
C[C@H]1CN([C@@H](C)CO)C(=O)c2cccc(NC(=O)Nc3ccc4c(c3)OCO4)c2O[C@H]1CN(C)Cc1ccc(-c2ccccc2)cc1	U2OS ROS induce 102
Cc1noc(C)c1NC(=O)Nc1ccc2c(c1)CC(=O)N([C@H](C)CO)C[C@@H](C)[C@@H](CN(C)Cc1ccc(-c3ccccc3)cc1)O2	none
Cc1ccc(-c2nnc(-n3cnc4cc(C)c(C)cc43)c3ccccc23)cc1	YB-1 expr inh 3.81
COc1ccccc1-c1cc(=O)n(CC(=O)O)c2c1CCCC2	none (no result: NOMO-1 viab, YB-1 expr inh, PD-1 reverse act, MITF inhib)
C[C@@H]1CCCCO[C@H](CN(C)Cc2ccc(C(F)(F)F)cc2)[C@@H](C)CN([C@H](C)CO)C(=O)c2cc(NS(=O)(=O)c3ccc(F)cc3)ccc2O1	NOMO-1 viab 100 (no result: PD-1 reverse act)
